Rev-erbA mod: modulators of Rev-erb alpha DNA binding, primary screen, biochemical, FITC-DNA, fluorescence polarization, uHTS | Nuclear receptor subfamily 1 group D member 1 (Homo sapiens), P20393 | 370,000 tested, 0.79% active | AID 1259318, 2017 | activity, % at 10 µM | Rev-erbα–FITC-DNA binding, 90 min;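 active means activity above about 14%, limit read from the data; passing the limit was not always enough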;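 further: 0% = DMSO wells with 35 nM protein and 100% = DMSO wells with 750 nM protein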
hcDAF-12 act: H. contortus DAF-12 nuclear receptor activators, primary screen, cell-based, luminescence, HEK293, lit1-tk-luc reporter; HEK293 hcDAF-12 lit1-tk-luc reporter; 0% DMSO, 100% Δ7-dafachronic acid; activation, % at 6.8 µM; 370,000 tested, 1.4% active; AID 652067, 2013;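 active means activation above the mean of all tested compounds plus 3 SD, cut at about 5.5% in these data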;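 further: 100% = response to 3 µM Δ7-dafachronic acid high control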
hgDAF-12 ag: H. glycines DAF-12 receptor agonists, primary screen, cell-based, luminescence, HEK293, GAL4 fusion, UAS-luciferase | Nuclear hormone receptor DAF-12 (Heterodera glycines), GAL4 fusion | HEK293 GAL4-hgDAF12 UAS-luciferase reporter, agonist luminescence; normalized to butyrate control | activation, % at 6.8 µM | 370,000 tested, 1.8% active | AID 687014, 2013;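 active means activation above a cutoff set at the mean of all screened compounds plus 3 SD, cut at about 10% in these data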;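 further: 0% = DMSO wells and 100% = sodium butyrate wells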
DAX1 inh-1: DAX1 (NR0B1) inhibitors on StAR promoter, primary screen, cell-based, luminescence, SF-1 (NR5A1), full-length DAX-1; inhibition, % at 6.8 µM; 370,000 tested, 1.1% active; HEK293T StAR-luciferase reporter, SF-1/DAX-1 repression relief; AID 652010, 2013;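 active means inhibition above the mean over all tested compounds plus 3 SD, cut at about 3.6% in these data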;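 further: 0% = DAX-1 cells with DMSO and 100% = cells lacking DAX-1 with DMSO; higher inhibition means more luminescence from relief of DAX-1 repression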
DAX1 inh-2: DAX1 (NR0B1) inhibitors, primary screen, cell-based, HEK293, Gal4-DAX1, luciferase luminescence; Nuclear receptor subfamily 0 group B member 1 (Homo sapiens), P51843; HEK293 Gal4-DAX1 luciferase reporter; inhibition, % at 6.75 µM; 340,000 tested, 0.99% active; AID 504766, 2011;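 active means inhibition above the mean over all tested compounds plus 3 SD, cut at about 4.2% in these data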;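 further: 0% = DAX1-transfected cells with DMSO and 100% = empty-vector control cells with DMSO; inhibition shows as a rise in luminescence from relieved DAX1 repression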
Target sequence (P51843 207-470 limits assumed): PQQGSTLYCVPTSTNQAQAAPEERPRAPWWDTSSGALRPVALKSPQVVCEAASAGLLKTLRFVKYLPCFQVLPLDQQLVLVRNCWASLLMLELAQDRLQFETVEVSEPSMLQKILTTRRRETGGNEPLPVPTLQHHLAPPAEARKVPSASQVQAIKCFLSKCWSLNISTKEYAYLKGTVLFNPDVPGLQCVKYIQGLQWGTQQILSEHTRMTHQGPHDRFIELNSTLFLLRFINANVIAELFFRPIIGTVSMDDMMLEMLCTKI
ssDAF-12 act: S. stercoralis DAF-12 nuclear receptor activators, primary screen, cell-based, luminescence, HEK293, GRIP1 co-expression, lit1-tk-luc. HEK293 ssDAF-12/GRIP1 lit1-tk-luc reporter; % of 3 µM dafachronic acid response. AID 652126, 2013. Nuclear hormone receptor DAF-12 (Strongyloides stercoralis). activation, % at 6.8 µM. 370,000 tested, 1% active;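 active means activation above the mean over all tested compounds plus 3 SD, cut at about 0.9% in these data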;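 further: 0% = DMSO-only wells and 100% = 3 µM delta7-dafachronic acid wells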
An asterisk follows results filed as active; . = no result shown; ! = not confirmed by another sample. Only some compounds are listed: those with a hit (about 4.8% of all), similar ones and a draw of the others.

SMILES	Rev-erbA mod	hcDAF-12 act	hgDAF-12 ag	DAX1 inh-1	DAX1 inh-2	ssDAF-12 act
O=S(=O)(NCc1ccc2c(c1)OCO2)c1ccc(F)c(F)c1	6.0	-2.4	0.2	0.1	2.9	-0.9
CCCOc1ccc(C(=O)N2CCC(Oc3cccnc3)CC2)cc1	-2.2	-1.1	-1.8	-1.1	.	-1.7
CC(=O)c1ccc(N2Cc3ccccc3/C2=N\C(=O)Nc2ccc(Cl)cc2)cc1	6.8	1.9	12.2*	1.4	1.9	0.6
O=C(NCc1ccccc1)c1cccc(COc2cc(Cl)ccc2Cl)c1	2.0	0.4	10.7*	0.0	0.1	0.0
Cc1ccc2c(C)c(C(=O)N3CCN(Cc4ccc5c(c4)OCO5)CC3)oc2c1C	-1.3	5.8*	9.8	2.5	0.4	-0.4
CCn1c(C(=O)OC)cc2c1ccn2-c1ccc(F)cc1	-5.2	1.8	13.2*	0.7	2.4	0.1
CCN(CC)c1ccc(C(=O)O)cc1	-0.2	0.1	1.2	0.5	-1.3	-0.2
N/C(=N\OC(=O)COc1ccccc1)c1ccncc1	-1.3	-1.2	4.4	0.0	5.3*	-0.7
COC(=O)C1=C(C)N(Cc2ccccc2C(F)(F)F)C(=NCc2ccc(OC)cc2)NC1c1ccccc1C(F)(F)F (stereo not given)	-0.6	-1.9	-0.3	-0.6	.	-1.2
O=[N+]([O-])c1cc(S(=O)(=O)Nc2ccccc2)ccc1Nc1ccccc1	-2.0	0.5	-0.1	-1.2	0.9	1.6*
COc1ccc(NC(=O)CN(c2c(C)cccc2C)S(C)(=O)=O)cc1	5.5	-1.0	-2.7	-0.1	0.0	-1.6
COC1=C[C@H](C(=O)NCc2ccccn2)[C@H](C)[C@@H](c2ccccc2)CC1=O	5.0	1.2	0.6	-1.1	.	-0.9
COC(=O)Cn1c(CCC(=O)O)ccc1-c1ccccc1	0.4	-2.1	-0.4	0.6	5.2*	-1.1
Cc1ccc(CCNC(=O)C2CCC(=O)N(Cc3ccccc3F)C2)o1 (stereo not given)	6.0	4.2	9.8	4.1*	-0.2	-0.5
Cc1c(N2C(=O)c3ccc(Br)cc3C2=O)c(=O)n(-c2ccccc2)n1C	1.3	-1.2	-2.4	-0.4	5.4*	-1.1
C=CCOc1cccc(C2C(C(=O)c3ccco3)=C(O)C(=O)N2CCN(CC)CC)c1 (stereo not given)	-6.9	-0.8	3.8	-0.1	4.7*	-1.4
CCCOc1ccc(C(=O)Nc2ccc3c(c2)OCCO3)cc1	0.2	5.7*	12.6*	2.2	0.4	0.7
Nc1nc(=O)n(C2CC(O)C(CO)O2)cc1Cl (stereo not given)	-2.1	1.6	5.0	3.0	.	3.1*
Cc1ccccc1CS(=O)(=O)Cc1ccc(C(=O)Nc2ccc(F)cc2)o1	1.8	-5.7	-7.5	-3.7	.	-2.0
Oc1cccc(C=NNc2ccccn2)c1	-1.8	-2.4	4.2	1.8	3.6	-0.4
C[C@@H]1CN(c2ccc(N3CCN(C(=O)OC(C)(C)C)C[C@H]3C)cc2C#N)CCN1Cc1ccccc1	10.3	-1.8	3.0	-0.9	.	-0.8
Cc1ccc(OCC(=O)O/N=C(\N)c2ccccn2)cc1C	-6.9	2.7	6.8	1.9	.	-0.9
Cc1cccc(N2C(=O)C=CC2=O)c1	7.8	1.3	0.6	0.3	-1.6	-0.5
Clc1ccc(C2Nc3ccccc3-n3cccc32)cc1 (stereo not given)	1.5	5.3	2.6	-0.6	0.7	1.1*
CN(C)C(=O)NCCCC#Cc1ccccc1	8.3	0.2	-2.1	-0.7	.	-1.6
SMILES	Rev-erbA mod	hcDAF-12 act	hgDAF-12 ag	DAX1 inh-1	DAX1 inh-2	ssDAF-12 act
O=C(NC1CCCCC1)C(C1CC1)n1c(=O)c(-c2cc3ccccc3[nH]2)nc2ccccc21 (stereo not given)	-5.4	0.9	2.5	-0.8	.	0.0
CCCCOC(=O)c1ccc(NC(=O)c2ccoc2C)cc1	-2.0	0.6	11.6*	0.7	1.4	-2.0
CCCCc1cc(=O)oc2cc(OCC(=O)Nc3ccccn3)ccc12	4.7	4.5	7.7	4.3*	1.6	-0.3
COC(=O)c1cc(S(=O)(=O)NCc2cccc(OC)c2)cn1C	2.3	0.5	1.6	0.2	5.3*	-1.3
CCCC(=O)n1nc(-c2ccc(C)cc2)nc1NCc1ccco1	1.7	1.1	12.7*	1.6	1.1	-1.2
Cc1ccc([N+](=O)[O-])cc1NC(=O)C1CCCC1	-3.2	-1.0	0.7	0.6	0.2	5.5*
COc1ccc2oc(C(=O)NN3C(C)CCCC3C)c(C)c2c1 (stereo not given)	-3.9	-1.4	-4.4	0.6	0.4	-1.8
COc1ccc(NC(=O)C/C(C)=N/NC(=O)c2cccs2)c([N+](=O)[O-])c1	1.7	5.0	10.7*	2.0	3.5	-0.4
CCC(C)Nc1nc(C)nc2c1nnn2Cc1ccccc1 (stereo not given)	-1.1	-2.5	-1.9	0.6	.	-0.8
O=C(CSc1nc2ccccc2s1)CSc1nc2ccccc2s1	-1.8	2.3	1.5	0.9	-0.2	-0.1
CCOC(=O)c1cnc(Nc2nc3ccccc3o2)nc1CSc1nnc(C)s1	-3.7	-0.5	1.4	0.4	0.8	-0.5
Cc1ccc(-c2[nH]ncc2/C=N/n2c(COc3ccccc3C)nc3ccccc3c2=O)cc1	-1.2	-0.5	12.9*	-0.6	-1.8	-0.8
Cc1ccc(C)c(NC(=S)c2nc3ccccc3s2)c1	0.9	5.8*	2.1	-0.1	-1.8	1.0*
COc1ccc(CCNC(=O)c2c(O)c3ccccc3[nH]c2=O)cc1	11.7	-0.7	0.7	-0.6	0.6	-1.4
Cn1ccsc1=NC(=O)c1ccc(S(C)(=O)=O)cc1	3.1	-0.9	1.9	0.0	1.6	-0.9
O=C1c2ccccc2C(=O)C1c1ccc(Cl)cc1	3.9	3.0	5.6	2.0	0.8	-1.2
O=[N+]([O-])c1nn(-c2ccc(Cl)cc2)n(O)c1=NCc1ccccc1	1.0	-2.1	2.6	-0.2	5.0*	-0.8
OCC1CCCN(C(=S)Nc2ccc(Nc3ccccc3)cc2)C1 (stereo not given)	-0.2	2.7	16.1*	2.2	5.7*	-0.3
CCCCCCCCN1CN2Cc3ccc(C)cc3C2CS1(=O)=O (stereo not given)	-2.6	-0.5	1.2	0.8	.	-1.0
C[C@@H]1CCN(C2CC2)S(=O)(=O)c2c(cccc2N2CC[C@@H](N(C)C)C2)O1	2.9	-0.5	0.7	-0.7	.	-1.0
CCOC(=O)Nc1ccc2c(c1)N(C(=O)OCCN(C)C)c1ccccc1CC2	-2.9	-1.0	1.1	0.6	5.1*!	-1.0
Cc1ccc(-c2cc(C(F)(F)F)c(C#N)c(SCC(=O)O)n2)cc1	-1.5	2.9	-2.5	0.4	0.0	0.0
CN(c1ccccc1)S(=O)(=O)c1cccc(NC(=O)CCN2C(=O)C3CCCCC3C2=O)c1 (stereo not given)	-3.1	0.9	-0.2	-1.5	-1.3	1.8*
